Assay outcomes (PubChem)
C2C12 statin – protects C2C12 myotubes from simvastatin toxicity; rescue of ATP level, % at 7.49 µM; actives 0.78% (n = 330,000); AID 602340; ATP luminescence, 48 h; scaled: DMSO 0, geranylgeraniol control 100;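 active = mean ATP rescue above about 67%, or every replicate alone reaching that limit, limit read from the data, passing the limit was not always enough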;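 note: myotubes were challenged with 10 µM simvastatin during compound exposure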
PglD inh – PglD (C. jejuni) enzyme inhibition; purified PglD enzyme, DTNB colorimetric CoA detection; AID 602405; actives 0.098% (n = 360,000); inhibition, % at 12.5 µM; in the data active = inhibition above about 16%, passing the limit was not always enough
F508del corr – correctors of CFTR F508del function in bronchial epithelial cells; CFBE cells, YFP halide quenching; stimulated with forskolin plus potentiator P3; % fluorescence drop versus neutral controls; activity (quench increase), % at 7.58 µM; actives 0.36% (n = 350,000);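 active = mean added fluorescence quench of at least 8% versus neutral control, with both replicates also reaching 8%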;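 note: cells transiently co-express mutant CFTR-F508del with the halide-sensitive YFP; corrector assay measuring rescue of mutant channel to the surface after 24 h compound exposure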
ARNT-TACC3 inh – disruptors of human ARNT/TACC3 interaction; AlphaScreen His-ARNT PAS-B/GST-TACC3 binding, luminescence; TACC3 fragment carries E629A point mutation; inhibition, % at 9.99 µM; actives 0.66% (n = 390,000); AID 623870;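 active = mean inhibition of replicates at least 50% and at least half of replicates each reaching 50%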;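 note: 0% = complete ARNT plus TACC3 wells and 100% = ARNT alone without TACC3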
* = called active by the depositor; . = not tested or not shown. Hits are enriched below; roughly 1.4% of the tested compounds scored in any of these assays.

SMILES	C2C12 statin	PglD inh	F508del corr	ARNT-TACC3 inh
CCN(CC)CC(=O)NC12CC3CC(CC(C3)C1)C2	.	-4	.	1
C[C@H]1CCCCO[C@H](CN(C)C)[C@@H](C)CN([C@@H](C)CO)C(=O)c2cc(NS(=O)(=O)c3cn(C)cn3)ccc2O1	.	-1	1	11
COc1cc([N+](=O)[O-])cc(/C=N/NC(=O)c2cc(C)nc3ccccc23)c1O	.	.	1	64*
CN(C)CC(=O)Nc1ccc2c(c1)[C@@H]1C[C@H](CC(=O)N3CCCCC3)O[C@H](CO)[C@@H]1O2	2	1	-1	-2
O=S(=O)(N[C@@H]1CC[C@H](CCn2cc(-c3cccc(F)c3)nn2)O[C@H]1CO)c1ccc(F)cc1	13	-2	5	0
CCCSC1=C(C#N)C(c2ccc(O)c(OC)c2)CC(=O)N1 (configuration not stated)	-15	-5	0	5
COCC(COCCCNC(=O)Nc1ccc(Br)cc1)OC (configuration not stated)	108*	8	.	-4
O=[N+]([O-])c1ccc(Sc2cccc[n+]2[O-])c2nonc12	.	.	45*	62*
O=C(C[C@H]1CC[C@H]2[C@@H](COC[C@@H](O)CN2S(=O)(=O)c2ccc(Cl)cc2)O1)NCc1ccc(Cl)c(Cl)c1	-12	2	1	13
O=C(C[C@@H]1C=C[C@@H](NS(=O)(=O)c2cccc(F)c2)[C@H](CO)O1)N1CCCCC1	2	-3	1	.
Cc1noc(C)c1NC(=O)N(C)C[C@@H]1OCCCC[C@H](C)Oc2ccc(NC(=O)c3ccccc3)cc2C(=O)N([C@H](C)CO)C[C@@H]1C	.	0	0	-7
CC(=O)Nc1ccc(C2(c3ccc(NC(C)=O)cc3)NC(=O)c3ccccc32)cc1	-8	9	2	-19
O=C(NC[C@@H]1[C@H](c2ccccc2)[C@H](CO)N1CC1CC1)c1cccnc1	-7	-4	4	2
Nc1nc2c(ncn2-c2ccccc2)c(=O)[nH]1	4	8	-4	46*
COCC(=O)Nc1ccc2c(c1)C(=O)N(C)C[C@@H](OC)[C@@H](C)CN(CC1CCCCC1)[C@H](C)CO2	-8	-2	-3	4
C[C@@H]1CN([C@@H](C)CO)C(=O)c2cc(NS(=O)(=O)c3ccc(Cl)cc3)ccc2O[C@@H](C)CCCCO[C@H]1CN(C)C(=O)Nc1cccc2ccccc12	53	0	2	8
Cn1cccc1/C=C1\SC(=Nc2ccc(O)cc2)NC1=O	.	.	12*	3
CCC1=C(CC2NCCc3ccccc32)CC2c3cc(OC)c(OC)cc3CCN2C1 (configuration not stated)	.	.	10*	.
O=[N+]([O-])c1ccc(Nc2ccccc2)c2nonc12	-19	-2	1	8
O=S(=O)(c1ccc(Cl)cc1)N(Cc1ccccn1)Cc1ccccn1	5	-2	-1	0
Cc1[nH]n(-c2ccccc2)c(=O)c1/C=N/n1c(C)nc2ccccc2c1=O	-18	2	.	31*
CCOC(=O)C(C)Sc1ncnc2c1c(-c1ccccc1)cn2-c1ccc(OC)cc1 (configuration not stated)	.	0	.	-26
C=CCn1c(SCCN2C(=O)c3ccccc3C2=O)nc2scc(-c3ccc(F)cc3)c2c1=O	-2	.	0	55*
CCOc1ccc(C(=O)C(CN2CCOCC2)c2ccccc2)cc1 (configuration not stated)	92*	-7	.	-2
O=C(O)C1=C[C@@H](O)[C@@H](O)[C@H](O)C1	-2	-2	9.7*	6
SMILES	C2C12 statin	PglD inh	F508del corr	ARNT-TACC3 inh
Cc1nc(SCc2c(F)cccc2Cl)n[nH]1	-29	1	.	-3
c1ccc(CNc2c3ccccc3nc3ccccc23)cc1	28	0	11*	1
c1ccc(CNc2ncnc3ccccc23)cc1	-26	1	1	-5
CCC1(CC)C(=O)NC(=O)NC1=Nc1cccc(OC)c1	117*	4	.	-8
Nc1ccc(-c2c3ccc(=O)cc-3oc3cc(O)ccc23)cc1C(=O)O	.	.	8.8*	.
CC1CN(C(=O)c2cccc(S(=O)(=O)N3CCN(c4ccc(F)cc4)CC3)c2)CC(C)O1 (configuration not stated)	.	0	0	0
COc1ccc(N(Cc2cc3ccccc3[nH]c2=O)S(=O)(=O)c2ccccc2)cc1	182*	-3	1	-1
Cc1c2cc[n+](CCN3CCCCC3)cc2c(C)c2c1[nH]c1ccc(O)cc12	.	.	.	49*
Cn1c(SCC(=O)Nc2ccccc2C(F)(F)F)nc2c(c1=O)SCC2	0	-2	-2	6
Cc1noc(C)c1S(=O)(=O)Nc1ccc2c(c1)C(=O)N([C@H](C)CO)C[C@@H](C)[C@H](CN(C)Cc1ccc(C(F)(F)F)cc1)O2	5	-1	-3	9
C[C@H]1CN([C@@H](C)CO)C(=O)CCCn2nncc2CO[C@@H]1CN(C)C(=O)Nc1ccc(F)cc1	-12	-4	-3	-1
NS(=O)(=O)c1cc(C2(O)NC(=O)c3ccccc32)ccc1Cl (configuration not stated)	3	9	11*	0
Cn1cccc1/C=C1\SC(=Nc2ccccc2)NC1=O	.	-5	15*	3
COc1cccc(C2C=C(c3cccs3)Nc3ncnn32)c1OC (configuration not stated)	-9	-4	.	28*
O=C(c1cccc(S(=O)(=O)N2CCN(c3ccc(F)cc3)CC2)c1)N1CCCC(C(F)(F)F)C1 (configuration not stated)	-21	1	10.0*	.
CCc1ccc(NC(=O)CN(c2cccc(C)c2)S(C)(=O)=O)cc1	100*	-4	0	5
Cc1ccc(C(=O)NCC2(c3ccccc3)CCCC2)cc1	121*	0	.	.
CCCNC(=O)N1CC(=O)N2[C@H](CO)[C@@H](c3ccc(C#Cc4ccc(F)cc4)cc3)[C@@H]2C1	.	.	0	.
c1ccc2c(c1)C1=NCCN1c1ccccc1-2	.	.	11.3*	.
Cc1nc(N)sc1-c1nnc(SCC(=O)Nc2ccccc2C(F)(F)F)n1C	142*	5	.	-5
COc1ccc(NC(=O)N(C)C[C@H]2Oc3c(NS(=O)(=O)c4cccs4)cccc3C(=O)N([C@@H](C)CO)C[C@H]2C)cc1	88*	1	1	-8
CC(C)(C)N(Cc1ccccc1)C(=O)c1cc2ccccc2o1	-13	-7	10.0*	-3
CC(=O)c1cccc(NC(=O)CN(c2ccc(F)cc2)S(C)(=O)=O)c1	4	0	.	3
CC(=NNc1nc2ccccc2s1)c1ncccn1	.	.	-7	63*
CNC(=O)C[C@H]1CC[C@H]2[C@@H](COc3ccc(NC(=O)c4ccccc4Cl)cc3C(=O)N2C)O1	4	2	1	-3
COc1cc([N+](=O)[O-])cc(/C=N/NC(=O)c2cc(-c3ccccc3)nc3ccccc23)c1O	.	-3	5	29
CC(Oc1ccccc1)C(=O)NNC(=O)c1ccccn1 (configuration not stated)	4	5	1	51*
COc1ccc(S(=O)(=O)N(C)C[C@H]2Oc3ccc(NC(=O)Cn4cnnn4)cc3CC(=O)N([C@@H](C)CO)C[C@H]2C)cc1	1	-3	1	-10
